Source: PubChem BioAssay (National Center for Advancing Translational Sciences (NCATS))
GLS inhibitor – blocks human kidney-isoform glutaminase activity. O94925. GLS enzymatic activity, qHTS titration. Potency, µM (doses to about 45.5 µM), most hits filed as inhibitors. 410,000 compounds, 0.21% hits
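Two-point fluorescence kinetic (t0, 30 min RT) for hKGA; glutamate detected via glutamate oxidase–HRP–Amplex Red. Substrate: 1 mM L-glutamine solution; buffer 45 mM KH2PO4, pH 8.2.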
JMJD2A Tudor – JMJD2A Tudor domain (human) inhibition. O75164. AlphaScreen JMJD2A-Tudor / H3K4me3 peptide binding. Potency, µM (top dose mostly 114 µM), actives largely listed as inhibitors. 390,000 compounds, 4.4% hits; also: nearly all actives have a fitted effect of over 50% in size
Target sequence (O75164 whole entry, looked up, the tested form may be a part): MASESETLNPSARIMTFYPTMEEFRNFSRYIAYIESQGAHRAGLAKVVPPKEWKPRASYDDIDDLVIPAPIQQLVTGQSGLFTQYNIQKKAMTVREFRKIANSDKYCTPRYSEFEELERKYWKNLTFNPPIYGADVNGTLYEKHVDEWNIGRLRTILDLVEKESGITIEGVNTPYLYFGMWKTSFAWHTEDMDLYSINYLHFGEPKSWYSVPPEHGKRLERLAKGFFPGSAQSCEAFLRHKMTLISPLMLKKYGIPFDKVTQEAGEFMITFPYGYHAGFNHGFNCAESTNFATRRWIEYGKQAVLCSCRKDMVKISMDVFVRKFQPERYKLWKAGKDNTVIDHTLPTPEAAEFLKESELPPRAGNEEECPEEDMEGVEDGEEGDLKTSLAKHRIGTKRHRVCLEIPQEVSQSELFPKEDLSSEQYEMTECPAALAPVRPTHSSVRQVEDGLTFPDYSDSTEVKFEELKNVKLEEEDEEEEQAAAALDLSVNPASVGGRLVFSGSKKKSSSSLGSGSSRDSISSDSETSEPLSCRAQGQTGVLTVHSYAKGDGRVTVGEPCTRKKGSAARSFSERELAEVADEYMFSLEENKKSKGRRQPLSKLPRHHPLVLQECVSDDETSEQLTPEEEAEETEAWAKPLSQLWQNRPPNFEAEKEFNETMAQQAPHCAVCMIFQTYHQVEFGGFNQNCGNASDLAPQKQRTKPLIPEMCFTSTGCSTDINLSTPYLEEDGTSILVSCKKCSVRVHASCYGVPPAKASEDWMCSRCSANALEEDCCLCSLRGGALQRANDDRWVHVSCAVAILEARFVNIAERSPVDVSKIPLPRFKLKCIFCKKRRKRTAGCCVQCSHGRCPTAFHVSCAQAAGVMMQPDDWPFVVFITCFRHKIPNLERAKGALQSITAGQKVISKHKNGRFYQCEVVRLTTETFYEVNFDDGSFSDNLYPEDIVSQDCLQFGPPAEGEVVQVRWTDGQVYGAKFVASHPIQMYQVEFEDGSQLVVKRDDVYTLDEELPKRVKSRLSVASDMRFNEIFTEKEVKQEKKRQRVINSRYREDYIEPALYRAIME
G9a inh – inhibitors of human histone lysine methyltransferase G9a | Potency, µM (titrated, usually from 102 µM), most hits filed as inhibitors | 350,000 compounds, 8.8% hits | Q96KQ7 | G9a H3K9 monomethylation, AlphaScreen, 2 h; also: nearly all actives have a fitted effect of over 75% in size
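Signal arises when biotinylated H3K9 peptide, once monomethylated, bridges streptavidin donor and antibody-captured acceptor beads. Enzyme at 20 nM was preincubated 15 min with test compounds; peptide 500 nM and SAM 20 uM then reacted for 2 h.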
BAZ2B block – blocks human BAZ2B. AID 504333. Q9UIF8. 360,000 compounds, 4.4% hits. Potency, µM (top dose mostly 114 µM), most hits filed as inhibitors. AlphaScreen BAZ2B-H3K14Ac peptide displacement; also: nearly all actives have a fitted effect of over 60% in size
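Protein-peptide AlphaScreen: BAZ2B 50 nM, b-H3K14Ac 50 nM, 1x PBS pH 7.4 + 0.01% Tween-20. Preincubation 30 min RT; cpd 30 min RT (top 110 uM); beads 20 min RT, light-protected.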
HP1b chromo inh – HP1-beta chromodomain-methylated histone interaction inhibition; P83916; AlphaScreen HP1-beta / biotin-H3K9me3 peptide binding; Potency, µM (series often up to 114 µM), hits mostly inhibitors; 390,000 compounds, 0.56% hits; AID 540317; also: nearly all actives have a fitted effect of over 70% in size
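HP1-beta protein (50 nM final) preincubated 30 min at room temperature with biotinylated H3(1-18)K9me3 peptide (50 nM) in PBS pH 7.4, 0.01% Tween-20, then compound added for 30 min. AlphaScreen streptavidin donor/nickel chelate acceptor beads (10 ug/mL final), 30 min dark, luminescence read.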
Each line names hits and unclear results; the compound was inactive in the other large screens. Sampled rows, rich in hits. Any-hit rate of the full collection: about 10%. Calls follow the shape of the dose curve; as a rule, active = well fitted curve in the direction sought with a large enough effect; inconclusive = small, poorly fitted or top-dose-only effect, or another doubt; inactive = no such curve, though single readings can be large; an effect the other way counts as inactive or inconclusive.

O=c1c(-c2ccccc2)nc2cnc(N3CCOCC3)nc2n1Cc1ccc(F)cc1	none (no result: GLS inhibitor, JMJD2A Tudor, BAZ2B block, HP1b chromo inh)
Cc1cccc(Nc2c(O)nc[nH]c2=O)c1	none (no result: G9a inh, BAZ2B block)
O=C(c1cc2cc3ccc(Cl)cc3nc2o1)N1CCN(c2cccc(Cl)c2)CC1	none (no result: BAZ2B block)
COc1ccc(Nc2ncccc2C(=O)NCc2ccccc2)cc1	JMJD2A Tudor inconclusive, BAZ2B block inconclusive
O=[N+]([O-])c1ccc(CN2CCOCCOCCN(Cc3ccc([N+](=O)[O-])cc3)CCOCC2)cc1	JMJD2A Tudor inconclusive, G9a inh inconclusive, BAZ2B block inconclusive
O=C1/C(=C/c2ccccc2Cl)SC(=S)N1CCCC(=O)N(CCO)c1ccccc1	JMJD2A Tudor 8.91µM, G9a inh 20µM, BAZ2B block 3.16µM
CCCCN(CC)CCCNC(=O)Cn1nc(CC)n2c(cc3sccc32)c1=O	none
CCOC(=O)C1CN(c2cc3c(cc2F)c(=O)c(C(=O)O)cn3CC)OC1C(=O)OCC (configuration not stated)	JMJD2A Tudor 56.2µM, G9a inh 39.8µM, BAZ2B block inconclusive
OC[C@@H]1CN(Cc2ccc(Cl)cc2)C[C@H](n2cnc3c(NCc4ccc(F)cc4)ncnc32)O1	none (no result: JMJD2A Tudor, G9a inh, BAZ2B block, HP1b chromo inh)
CC1(C)CC(=O)C(=CN2CCOCC2)C(=O)C1	G9a inh 35.5µM
CC(=O)c1n[nH]nc1NC(=O)c1ccccc1	JMJD2A Tudor 20µM, G9a inh 50.1µM, BAZ2B block 50.1µM
CCN(CC(=O)Nc1ccc2c(c1)OCCO2)CC(=O)Nc1ccccc1C(F)(F)F	JMJD2A Tudor 5.01µM, HP1b chromo inh 28.2µM (no result: G9a inh, BAZ2B block)
Clc1ccc(C(CCN2CCCC2)Cc2ccccc2)cc1 (configuration not stated)	JMJD2A Tudor 3.98µM, G9a inh 10µM, BAZ2B block 50.1µM, HP1b chromo inh inconclusive
CC1=C(C(=O)Nc2ccccc2)C(c2cccnc2)n2nc(SCc3ccccc3Cl)nc2N1 (configuration not stated)	BAZ2B block inconclusive
O=P(O)(O)OC(Cn1cncn1)(Cn1cncn1)c1ccc(F)cc1F	none (no result: JMJD2A Tudor, G9a inh, BAZ2B block, HP1b chromo inh)
CCc1ccc(/C=C/c2c[nH]c3ccccc23)[n+](CC)c1	JMJD2A Tudor inconclusive, G9a inh 7.08µM
O=C(c1ccc(Cl)cc1)N1CCC(c2nc3ccccc3o2)CC1	none
COCCCNC(=O)CN1C(=O)COc2ccc(S(=O)(=O)N3CCCC3)cc21	none
CC(Oc1cccc(Cl)c1)C(=O)Nc1ccc(S(=O)(=O)N(C)C2CCN(C)CC2)cc1 (configuration not stated)	none
CC1(OC(=O)c2cccs2)C(=O)C=C2C=C3CCCN3C=C2C1=O (configuration not stated)	GLS inhibitor 15.8µM, JMJD2A Tudor 56.2µM, BAZ2B block 44.7µM, HP1b chromo inh inconclusive
CCCCOc1ccc(CSc2n[nH]c(C)n2)cc1	G9a inh 28µM
O=C(CSC1=NC(=O)C(Cc2ccccc2)C(=O)N1)Nc1ncccn1 (configuration not stated)	G9a inh 79µM (no result: GLS inhibitor, JMJD2A Tudor, HP1b chromo inh)
O=C(COC(=O)c1c2c(nc3ccccc13)CCN(Cc1ccccc1)C2)Nc1c(F)cccc1F	JMJD2A Tudor inconclusive
CCOc1ccc(NC(=O)CC2C(=O)N(c3ccccc3)C(=O)N2C2CCCCC2)cc1 (configuration not stated)	none
COc1cc(-c2nc(-c3ccccc3)c(-c3cc([N+](=O)[O-])ccc3C)[nH]2)cc(OC)c1OC	JMJD2A Tudor inconclusive, G9a inh 10µM, BAZ2B block inconclusive
CC(C)Oc1ccc(CNC(=O)CCCn2c(=O)c3cccn3c3cccnc32)cc1	BAZ2B block inconclusive
CCN(CC)CCN1C(=O)c2oc3ccccc3c(=O)c2C1c1ccccc1 (configuration not stated)	none
Cc1csc(CNC(=O)CC2C(=O)NCCN2Cc2ccc(F)cc2Cl)n1 (configuration not stated)	none
CCOc1ccccc1N(C)C(=O)NCc1noc2ccccc12	none
Cc1cc(C)c2c(c1)C1C=CCC1C(c1ccc(S(=O)(=O)N3CCOCC3)cc1)N2 (configuration not stated)	G9a inh 8.9µM
COc1ccc(S(=O)(=O)c2c(C(=O)c3ccc(C)c(C)c3)cnc3ccc(C)cc23)cc1	JMJD2A Tudor inconclusive
Cc1csc(NC(=O)CSc2nc3[nH]c(=O)cc(O)c3s2)n1	none (no result: G9a inh, BAZ2B block)
Cc1ccc(S(=O)(=O)N/N=C/c2ccccc2F)cc1[N+](=O)[O-]	G9a inh 11µM, BAZ2B block inconclusive
NC(=O)CC(NC(=O)Cc1cccc2ccccc12)c1ccc(N2CCN(c3ccccn3)CC2)c([N+](=O)[O-])c1 (configuration not stated)	G9a inh inconclusive, BAZ2B block inconclusive
N#Cc1cc2ccccc2nc1SCC(=O)NC1CC1	G9a inh 50µM
Cc1nnc2sc(SCC(=O)Nc3cccc(Cl)c3)nn2c1=O	JMJD2A Tudor inconclusive, BAZ2B block 39.8µM
Cc1cccc(CNc2ccnc(-c3ccccc3C(F)(F)F)n2)c1	none (no result: GLS inhibitor, JMJD2A Tudor, BAZ2B block, HP1b chromo inh)
Cn1c(=O)c2c(-c3ccccc3)n(Cc3ccccn3)cc2n(C)c1=O	G9a inh inconclusive, BAZ2B block 50.1µM
Cc1ccccc1Nc1nnc(SCC(=O)c2c(N)n(C3CC3)c(=O)[nH]c2=O)s1	G9a inh 10µM
COc1ccc(-c2csc(C(C)(O)c3ccc(F)c(F)c3)n2)cc1 (configuration not stated)	none (no result: JMJD2A Tudor, G9a inh, BAZ2B block, HP1b chromo inh)
COc1cccc(C(=O)NCc2nnc(SCC(=O)Nc3nccs3)n2-c2cccc(C)c2)c1	none
C#CCOc1ccc(/C=C2/C(=O)NN(c3ccc(F)cc3)C2=O)cc1OC	G9a inh 35µM
Cc1ccc(S(=O)(=O)NC(CC(=O)NCC2CCCO2)c2ccco2)cc1 (configuration not stated)	JMJD2A Tudor 4.5µM
COc1ccc(C)cc1NC(=O)CSc1ncc2c(n1)-c1ccc(Cl)cc1N(Cc1ccccc1)S2(=O)=O	BAZ2B block 50.1µM
CCOC(=O)C1(C)CCN1C(=O)c1cncc(Br)c1 (configuration not stated)	none (no result: JMJD2A Tudor, G9a inh, BAZ2B block, HP1b chromo inh)
COCCN(Cc1cc2cc(C)c(C)cc2nc1Cl)C(=O)Nc1ccccc1	none
COc1ccccc1/C=C/C=N/n1c(COc2ccccc2)n[nH]c1=S	JMJD2A Tudor inconclusive, G9a inh 3.5µM
COc1ccc(Br)cc1C1NC(c2ccc3c(c2)OCO3)=CC(c2cc(Cl)ccc2O)N1 (configuration not stated)	JMJD2A Tudor 89µM (no result: GLS inhibitor, G9a inh, BAZ2B block)
CCN(CC)C(=O)CSc1nnc(-c2ccccc2)o1	G9a inh 79µM
CC(C)c1ccc(NC(=O)C2(C)Cc3c(-c4ccccc4)ccnc3O2)cc1 (configuration not stated)	none (no result: JMJD2A Tudor, G9a inh, BAZ2B block, HP1b chromo inh)
Cc1ccc2c(c1)nnn2C1CCN(S(=O)(=O)c2ccc(C(=O)N(C)C3CCCCC3)cc2)CC1	JMJD2A Tudor inconclusive, G9a inh 56.2µM
O=S(=O)(Nc1ccncc1)c1ccc(Cl)cc1	none
O=C1NC[C@H](CCCCN2CCN(CC3CCCCC3)C(=O)C2=O)N(CCc2ccccc2)C1=O	none (no result: JMJD2A Tudor, G9a inh, BAZ2B block, HP1b chromo inh)
CCC1(C)Cc2sc3c(=O)[nH]c(=S)[nH]c3c2CO1 (configuration not stated)	G9a inh 3.5µM, BAZ2B block inconclusive
